{
  "source": "PubChem BioAssay AID687016",
  "about": "(The Scripps Research Institute Molecular Screening Center, 2013)",
  "note": "The campaign covered roughly 370,000 compounds. About 2,800 (0.76%) were called active. No stated cut-off is given here; in the data, active means inhibition above about 21%; inactive means the rest. The list comes from a sample in which actives are over-represented; it also holds similar structures and randomly drawn compounds.",
  "data": [
    {"biological_target": "E3 ubiquitin-protein ligase UHRF1 (Homo sapiens) (UniProt Q96T88)", "sequence (Q96T88 whole entry, looked up, the tested form may be a part)": "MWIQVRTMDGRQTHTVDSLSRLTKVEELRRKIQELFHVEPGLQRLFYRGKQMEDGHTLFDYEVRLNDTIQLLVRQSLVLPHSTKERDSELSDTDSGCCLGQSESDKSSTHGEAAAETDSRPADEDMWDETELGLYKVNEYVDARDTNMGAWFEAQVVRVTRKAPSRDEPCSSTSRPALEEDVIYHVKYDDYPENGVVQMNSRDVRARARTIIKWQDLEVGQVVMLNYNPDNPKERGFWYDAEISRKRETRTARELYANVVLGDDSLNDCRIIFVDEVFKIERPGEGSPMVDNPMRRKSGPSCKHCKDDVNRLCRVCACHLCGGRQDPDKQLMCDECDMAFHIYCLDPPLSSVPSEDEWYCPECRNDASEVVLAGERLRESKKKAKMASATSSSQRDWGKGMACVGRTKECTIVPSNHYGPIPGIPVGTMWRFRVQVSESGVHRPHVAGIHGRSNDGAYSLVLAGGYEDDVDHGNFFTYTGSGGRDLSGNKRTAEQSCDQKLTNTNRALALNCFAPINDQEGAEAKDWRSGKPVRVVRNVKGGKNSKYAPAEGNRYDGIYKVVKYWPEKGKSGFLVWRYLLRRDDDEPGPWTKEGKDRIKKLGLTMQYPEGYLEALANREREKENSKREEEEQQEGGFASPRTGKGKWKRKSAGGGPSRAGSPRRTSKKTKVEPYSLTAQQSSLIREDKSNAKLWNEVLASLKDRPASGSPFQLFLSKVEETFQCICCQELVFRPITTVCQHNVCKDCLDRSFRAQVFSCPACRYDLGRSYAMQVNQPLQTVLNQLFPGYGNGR", "assay": "UHRF1 methylated DNA binding inhibitors, primary screen, counter-screen for MBD2 inhibitor project, biochemical, TR-FRET, human UHRF1, single concentration (AID 687016);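 further: UHRF1 SRA domain binding a hemimethylated CpG hairpin DNA probe; 0% = median of test compound wells and 100% = reference inhibitor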", "conditions": "UHRF1 binding to methylated oligo, at 4.4 µM, hits give high values", "values": [
      {"smiles": "CC(CN1CCOCC1)c1ccccc1", "note": "(stereo not given)", "inhibition": "55.2% (active)"},
      {"smiles": "O=C(c1c[nH]c2ccccc12)N1CCC(Oc2cccnc2)CC1", "inhibition": "-3.48% (inactive)"},
      {"smiles": "CCN(CCO)C(=S)Nc1cc(C(=O)OC)ccc1C(=O)OC", "inhibition": "2.08% (inactive)"},
      {"smiles": "O=C(Cn1cnc2ccccc21)N/N=C/c1ccco1", "inhibition": "-2.46% (inactive)"},
      {"smiles": "COC(=O)c1cc(S(=O)(=O)N2CCN(C(=O)C3CCCO3)CC2)cn1C", "note": "(stereo not given)", "inhibition": "-1.8% (inactive)"},
      {"smiles": "CCC(=O)c1c(CC)c2n3c1=CC[C@H]3CC(Br)C=2", "note": "(stereo not given in full)", "inhibition": "1.95% (inactive)"},
      {"smiles": "O=C(CN1CCCCCC1)Nc1ccc(S(=O)(=O)N2CCCCC2)cc1", "inhibition": "62.1% (active)"},
      {"smiles": "CC(=O)c1cccc(-c2cnc3c(NC=O)cc(-c4ccc(N5CCN(C)CC5)cc4)cn23)c1", "inhibition": "-0.16% (inactive)"},
      {"smiles": "O=C(Nc1cccc(Cl)c1)OC1CC2CC1[C@H]1CCCCN1[C@H]2Cc1ccccc1", "note": "(stereo not given in full)", "inhibition": "0.5% (inactive)"},
      {"smiles": "Cc1ccc(NC(=O)Cn2sc3ccccc3c2=O)cc1", "inhibition": "-0.79% (inactive)"},
      {"smiles": "FC(F)(F)c1cccc(NC(=S)OC2CCC23CCC(c2ccccc2)CC3)c1", "note": "(stereo not given)", "inhibition": "-1.02% (inactive)"},
      {"smiles": "COc1ccc(C(=O)OCCN2CCN(C3CN(Cc4cn(Cc5ccccc5F)nn4)S(=O)(=O)C3)CC2)cc1OC", "note": "(stereo not given)", "inhibition": "16.4% (inactive)"},
      {"smiles": "Cc1sc2ncn(CC(=O)NCCN(C)C)c(=O)c2c1S(=O)(=O)N1CCC(C)CC1", "inhibition": "-1.58% (inactive)"},
      {"smiles": "N[C@@H](Cc1ccccc1)C(=O)N1CCC[C@@H]1C(=O)N1CCC2CCN(S(=O)(=O)c3ccccc3)CC21", "note": "(stereo not given in full)", "inhibition": "1.24% (inactive)"},
      {"smiles": "COc1nc(N(C)C)nc(N2CC(=O)N(CCNS(=O)(=O)c3ccc(C)cc3)C2=N)n1", "inhibition": "22.6% (active)"},
      {"smiles": "CCCCNC(=O)C[C@H]1C[C@@]2(C(=O)OC)C(=C[C@H](COCc3ccccc3)O[C@@H]2C)N(Cc2ccc(Cl)cc2Cl)C1=O", "inhibition": "1.55% (inactive)"},
      {"smiles": "OC(C#CCN1CCOCC1)(c1ccccc1)C1CCCCC1", "note": "(stereo not given)", "inhibition": "1.93% (inactive)"},
      {"smiles": "COc1ccc(NC(=O)C2(C)Cc3c(-c4cccc(NC(C)=O)c4)ccnc3O2)cc1OC", "note": "(stereo not given)", "inhibition": "3.78% (inactive)"},
      {"smiles": "Cc1ccc(-n2c(SCC(=O)Nc3ccc(S(=O)(=O)Nc4nccs4)cc3)nnc2-c2ccncc2)cc1", "inhibition": "-0.73% (inactive)"},
      {"smiles": "Cc1ccc(C(=O)O)cc1-c1ccc(/C=C2\\SC(=O)N(CC(=O)Nc3ccc4c(c3)OCO4)C2=O)o1", "inhibition": "12.9% (inactive)"},
      {"smiles": "CCOc1ccc(NC(=O)c2ccc(NC(=O)CN3C(=O)C(=O)N(CC(C)C)C3=O)cc2)cc1", "inhibition": "3.55% (inactive)"},
      {"smiles": "O=C(CN1CCCCC1)Nc1ccccc1C(=O)NC1CC1", "inhibition": "3.15% (inactive)"},
      {"smiles": "Cc1ccc(C)c(NC(=O)CCS(=O)(=O)c2ccccc2)c1", "inhibition": "5.41% (inactive)"},
      {"smiles": "Cc1ccccc1NC(=O)COC(=O)c1ccc(Sc2ncn[nH]2)c([N+](=O)[O-])c1", "inhibition": "-0.88% (inactive)"},
      {"smiles": "COc1c(C)cc(C(=O)C2CCCN(S(=O)(=O)c3c(C)noc3C)C2)cc1C", "note": "(stereo not given)", "inhibition": "20.7% (active)"},
      {"smiles": "COc1ccc(-n2cc(CNC3CCOCC3)c(-c3cccc(F)c3)n2)cc1", "inhibition": "21.6% (active)"},
      {"smiles": "Nc1ccc2nc3c(=O)[nH]c(=S)[nH]c3nc2c1", "inhibition": "29.6% (active)"},
      {"smiles": "CC(=O)Nc1c(-c2ccc(C)cc2)nc2ccc(Cl)cn12", "inhibition": "-0.52% (inactive)"},
      {"smiles": "CC(C)(C)c1cc(=O)n2c(nc3ccccc32)[nH]1", "inhibition": "0.39% (inactive)"},
      {"smiles": "CCOC(=O)C1CCN(C(=O)C(C)(C)NC(=O)Nc2ccc(F)c(F)c2)CC1", "inhibition": "2.59% (inactive)"},
      {"smiles": "C=CCN1[C@@H](Cc2ccccc2)COc2cccc(N3CCSCC3)c2S1(=O)=O", "inhibition": "-0.98% (inactive)"},
      {"smiles": "CCCSc1ccc([C@H]2N[C@@](Cc3ccccc3)(C(=O)OC)[C@H]3C(=O)N(C)C(=O)[C@@H]23)cc1", "inhibition": "2.8% (inactive)"},
      {"smiles": "O=C(OCC#CCSc1nnc(-c2ccco2)o1)c1ccc(F)cc1", "inhibition": "-3.52% (inactive)"},
      {"smiles": "Cc1cc([N+](=O)[O-])nn1CCCC(=O)Nc1cccnc1Cl", "inhibition": "1.45% (inactive)"},
      {"smiles": "CCN(CC)C(=O)Cn1cc(S(=O)(=O)CC(=O)NCc2ccc3c(c2)OCO3)c2ccccc21", "inhibition": "22.7% (active)"},
      {"smiles": "CCOC(=O)N1CCN(Cc2nc3c(c(=O)n(C)c(=O)n3C)n2Cc2ccccc2)CC1", "inhibition": "1.75% (inactive)"},
      {"smiles": "Cc1cc(C)cc(OCC(=O)NCc2cc(C)nc3ccccc23)c1", "inhibition": "37.5% (active)"},
      {"smiles": "COc1ccc(CCN2C(=O)N(c3ccc(OC)cc3)C(=O)C2CC(=O)Nc2ccc(OC)cc2)cc1", "note": "(stereo not given)", "inhibition": "37.7% (active)"},
      {"smiles": "CCCCn1c(N)c(N(CC(C)C)C(=O)c2cnc(C)cn2)c(=O)[nH]c1=O", "inhibition": "-0.01% (inactive)"},
      {"smiles": "CCCC(C(=O)OCCN(CC)CC)(c1ccccc1)c1ccccc1", "inhibition": "0% (inactive)"},
      {"smiles": "CN(C(N)=NC(=O)/C=C/c1ccccc1)C(C#Cc1ccccc1)Cc1ccccc1", "note": "(stereo not given)", "inhibition": "-1.59% (inactive)"},
      {"smiles": "CC(=O)C1(C(=O)Nc2nccs2)CC(c2ccccc2C(F)(F)F)=NO1", "note": "(stereo not given)", "inhibition": "-0.55% (inactive)"},
      {"smiles": "CCOC(=O)C1CCN(C(=O)C(C)(C)NC(=O)Nc2ccccc2Cl)CC1", "inhibition": "0.18% (inactive)"},
      {"smiles": "C[C@@H]1COc2cccc(N3CCCC3)c2S(=O)(=O)N1C", "inhibition": "0.4% (inactive)"},
      {"smiles": "CCOc1ccc(-n2c(SCC(=O)Nc3cc(C)c(NC(=O)c4ccccc4)cc3OC)nnc2-c2cccs2)cc1", "inhibition": "-0.28% (inactive)"},
      {"smiles": "COc1ccc(CN2C(=O)N3Cc4cc(OC)ccc4C3CS2(=O)=O)cc1", "note": "(stereo not given)", "inhibition": "-0.8% (inactive)"},
      {"smiles": "CCOc1cc2[nH]c(=S)n(CCCN3CCCC3=O)c(=O)c2cc1OCC", "inhibition": "-0.84% (inactive)"},
      {"smiles": "Nn1c(SCC(=O)Nc2ccc(S(N)(=O)=O)cc2)nnc1-c1n[nH]c2c1CCC2", "inhibition": "0.51% (inactive)"},
      {"smiles": "COc1cc2[nH]c(=S)n(Cc3ccc(C)o3)c(=O)c2cc1OC", "inhibition": "-2.92% (inactive)"},
      {"smiles": "CCOC(=O)[C@@]12CN(C(=O)OC(C)(C)C)CC=C1N(Cc1ccc(OC)cc1)C(=O)[C@H]2CC(=O)NCc1ccc(OC)c(OC)c1", "inhibition": "-2.61% (inactive)"},
      {"smiles": "CCOC(=O)/C(=N\\Nc1ccccc1Cl)N(C)C1CCS(=O)(=O)C1", "note": "(stereo not given)", "inhibition": "23.3% (active)"},
      {"smiles": "C[C@H]1Cn2cnc(C(=O)N[C@H](C)c3ccccc3)c2C(=O)N1", "inhibition": "11.2% (inactive)"},
      {"smiles": "Cc1ccccc1CN1CCCCC(NC(=O)c2cccc(C#N)c2)C1=O", "note": "(stereo not given)", "inhibition": "-0.18% (inactive)"},
      {"smiles": "Cc1ccc(CN2CCCCC(NC(=O)C3CCCCC3)C2=O)cc1", "note": "(stereo not given)", "inhibition": "-1.14% (inactive)"},
      {"smiles": "O=C(NCCOc1ccccc1F)Nc1ccc(Br)cc1", "inhibition": "4.11% (inactive)"}
    ]}
  ]
}
